Source: PubChem (several laboratories)
S1P4 antagonist: S1P4 receptor antagonists, primary screen, cell-based. S1P4-expressing cells, antagonist mode, reporter read-out. inhibition, % at 4.98 µM. 0.26% of 220,000 active. AID 1510, 2009; in the data active = inhibition above about 29%;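 also: 0% = wells stimulated with agonist and 100% = vehicle wells without agonist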
Target sequence (O95977 whole entry, looked up): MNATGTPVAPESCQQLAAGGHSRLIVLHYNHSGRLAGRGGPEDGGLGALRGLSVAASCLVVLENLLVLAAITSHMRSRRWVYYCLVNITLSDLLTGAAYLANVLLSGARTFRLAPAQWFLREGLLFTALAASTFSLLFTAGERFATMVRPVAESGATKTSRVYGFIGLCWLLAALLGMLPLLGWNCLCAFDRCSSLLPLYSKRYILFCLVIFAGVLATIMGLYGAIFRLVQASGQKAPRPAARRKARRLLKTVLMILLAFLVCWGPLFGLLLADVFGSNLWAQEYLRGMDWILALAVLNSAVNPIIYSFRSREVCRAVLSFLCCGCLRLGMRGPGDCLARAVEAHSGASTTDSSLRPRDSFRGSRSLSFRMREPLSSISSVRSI
Hsp70 act: Hsp70 transcriptional activators, primary screen, cell-based, HeLa, Hsp70 promoter luciferase, luminescence, 10 µM; 0.04% of 200,000 active; HeLa Hsp70 promoter luciferase reporter; scaled: vehicle 0, proteasome-inhibitor control 100%; activation, % at 10 µM;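 active = activation above the mean across all tested compounds plus 3 SD, cutoff set per campaign, cut at about 5.5% in these data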;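 also: 100% = MG132 at 30 µM as the positive control and 0% = DMSO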
S1P4 ag: S1P4 receptor agonists, primary screen, cell-based | Sphingosine 1-phosphate receptor 4 (Homo sapiens), O95977 | S1P4-expressing cell line, agonist reporter assay | activation, % at 4.98 µM | 0.35% of 220,000 active | AID 1509, 2009; in the data active = activation above about 11%;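 also: 0% = DMSO vehicle and 100% = reference agonist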
HSF1 activator: HSF-1 activators, primary screen, NIH3T3-HGL cells, MG132 stress, luminescence, single point. AID 504408, 2011. 1.7% of 300,000 active. NIH3T3-HGL HSF-1 luciferase reporter, 8 h; 100% = twice DMSO control signal. activation, % at 9 µM;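 active = mean replicate activation of at least 50% with a set share of replicates each reaching 50%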;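 also: 0% = median of the neutral control wells and 100% = twice that signal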
S1P3 antag: S1P3 receptor antagonists, primary screen, cell-based; 0.27% of 170,000 active; CHO S1P3 NFAT-BLA reporter, FRET fluorescence, antagonist mode; inhibition, % at 4.98 µM; Sphingosine 1-phosphate receptor 3 (Homo sapiens), Q99500;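 active = inhibition above the plate cutoff, the mean inhibition of test wells on that plate plus 3 SD, cut at about 28% in these data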;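 also: cells challenged with S1P at its EC80 of 0.8 µM; blue over green emission ratio from cleaved BLA substrate after 4 h stimulation; 0% = S1P-stimulated wells and 100% = unstimulated DMSO-only wells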
HSF1 inhib: HSF1 inhibitors in luciferase reporter cells, primary screen, cell-based, NIH3T3, luminescence; NIH3T3-HGL HSE-luciferase, MG132-induced, luminescence 8 h; active compounds read low; activity change, negative = inhibition, % at 7.5 µM (by protocol); 0.77% of 300,000 active; AID 2098, 2009;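 active = more than half of replicate wells show activity change below -50%, luminescence cut by over half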;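 also: luciferase reports HSF-1 transcriptional activity via heat shock element; 0% = median of DMSO wells and -100% = zero luminescence signal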
Numbers without * were called inactive; / = no result given. Only some compounds are listed: those with a hit (about 2.9% of all), similar ones and a draw of the others.

SMILES	S1P4 antagonist	Hsp70 act	S1P4 ag	HSF1 activator	S1P3 antag	HSF1 inhib
CCOCCn1c(COc2ccc(C)cc2)nc2ccccc21	22	0	-1	76*	-10	47
CCOC(=O)C1=C(N)n2c(s/c(=C/c3ccco3)c2=O)=C(C(=O)OC)C1c1ccco1 (stereo unspecified)	-23	0	1	-5	81*	8
CCCCc1nc2cc(C(=O)N3CCN(c4nc(C)cnc4C)CC3)ccc2o1	/	/	/	-7	/	-4
COC(=O)CCC(=O)NC(=S)Nc1ccc(S(=O)(=O)N2CCCC2)cc1	-13	0	-1	-15	-17	6
Cc1ccnc(NS(=O)(=O)c2ccc(NC(=O)COc3ccccc3)cc2)n1	2	-1	2	-91	-1	-88*
Cc1ccc(Cn2cc(S(=O)(=O)c3ccc(Cl)cc3)c(=O)c3cc(F)ccc32)cc1	-23	0	3	79*	-17	41
Cc1cc(N/C=C/C(=O)c2cccc3ccccc23)no1	-4	0	0	12	/	10
O=[N+]([O-])c1cc(/C=N/Nc2nc3ccccc3[nH]2)c(O)cc1O	-16	0	2	305*	3	247
OCCC1CN(Cc2c(O)ccc3ccccc23)CCN1CCc1ccccc1 (stereo unspecified)	-7	0	1	216*	3	167
CCOC(=O)C1(CCc2ccccc2)CCN(Cc2cc(OC)c(OC)cc2OC)CC1	/	/	/	-2	/	-5
COC(=O)c1sc(N)c(C(=O)OC)c1Cn1ncc(Cl)c(Cl)c1=O	/	/	/	61*	/	20
C[C@H]1CCC(=O)N([C@H](CN=[N+]=[N-])Cc2ccccc2)CC1	/	/	/	0	/	-3
COc1cccc(CNC(=O)CCS(=O)(=O)c2ccc3c(c2)NC(=O)CO3)c1	/	/	/	-49	/	-42
COC(=O)c1cccc(Oc2cccc(C(F)(F)F)c2)n1	-8	0	2	-2	10	-2
CC(C)Oc1ccc(CNC(=S)N/N=C/c2ccc([N+](=O)[O-])cc2)cc1	7	0	0	-74	/	-67*
O=C(Cc1sc(-c2ccccc2)nc1-c1ccccc1)Nc1ccccc1	-7	-1	-2	-17	/	0
O=C(c1cccs1)n1nc(-c2ccco2)nc1SCc1ccccc1	-2	0	2	-64	/	-54*
O=C(O)CCCNc1ccc([N+](=O)[O-])c(NCCCC(=O)O)n1	-2	0	-1	-23	-9	-7
N#CC(Cc1ccc(OC(F)F)cc1)c1nc2ccccc2[nH]1 (stereo unspecified)	5	0	1	59*	10	21
O=C(NCCc1ccc(Cl)cc1)c1ccc2nccnc2c1	/	/	/	60*	/	43
O=C(CN1CCCCCC1)N/N=C/c1ccc(Cl)c(Cl)c1	-11	0	2	4	7	3
CCN1CCN(C(=O)c2cc(COc3ccc4ncccc4c3)on2)CC1	-32	0	-1	1	3	-8
COc1ccc(CCNC(=O)CN2CCN(Cc3ccccc3F)C2=O)cc1OC	5	/	0	-79	0	-74*
CCN(CC)c1cc(C)c2cc(NC(=O)c3cccs3)ccc2n1	-9	0	0	37	11	17
S=C(NCc1ccccc1)Nc1cccc2ccccc12	/	/	/	25	/	2
Cc1ccc(N2CCCCn3c2nc2c3c(=O)n(CC(=O)O)c(=O)n2C)cc1	-6	0	-1	-7	7	-9
Cc1ccc(/C=C(/C#N)c2nc(CCN3C(=O)c4ccccc4C3=O)cs2)cc1	-37	0	1	-65	/	-53*
CCOC(=O)c1c(-c2ccccc2)csc1NC(=O)CCN1CCOCC1	-15	0	0	74*	6	30
c1ccc(Cn2c(-c3ccco3)nc3nc4ccccc4nc32)cc1	-20	1	0	90*	0	56
